Screening results (PubChem)
Sampled rows, rich in hits. Any-hit rate of the full collection: about 8.8%.
KB-3-1 cytotox = kills parental KB-3-1 adenocarcinoma cells. KB-3-1 viability, CellTiter-Glo ATP luminescence, 72 h. Potency, µM (titrated, usually from 46.1 µM), actives largely listed as cytotoxic. actives 1.4% (n = 400,000). AID 1347075; further: potency means the concentration at half of the fitted maximal effect; nearly all actives have a fitted effect of over 60% in size
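Parental KB-3-1 viability, qHTS format: 72 h compound exposure, 37 °C; CellTiter-Glo; media-only wells and DMSO plates as controls; concentration-effect fits on corrected data.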
IL1B secr inh = inflammasome signaling inhibition, IL-1 beta readout; THP-1 LPS/ATP IL-1B secretion, AlphaLISA, 16 h; hits give low values; activity change, % at 57.5 µM; actives 4.7% (n = 360,000); in the data active means activity change below about -50%; inconclusive means mostly about -30% to -49%
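Secreted IL-1B measured by AlphaLISA bead assay after 16 h compound exposure of THP-1 cells; compounds (final up to 57.5 uM) added 1 h before LPS (250 ng/mL) and ATP (1.25 mM) stimulation; lower signal means less secretion.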
KB-V1 MDR tox = KB-V1 MDR subline cytotoxicity; KB-V1 MDR cells viability, CellTiter-Glo, 72 h; Potency, µM (series often up to 46.1 µM), usual class: cytotoxic; actives 3.4% (n = 400,000); further: potency means the concentration at half of the fitted maximal effect; nearly all actives have a fitted effect of over 60% in size
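Drug-selected KB-V1 cells, grown in DMEM lacking phenol red with 10% FBS, receive compound titrations; after three days at 37 degrees C, surviving cell ATP is quantified by CellTiter-Glo luminescence and responses normalized and curve-fitted.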
HT1080 IDH1KD tx = HT-1080 IDH1 knockdown cell toxicity (counter line); HT-1080 IDH1 knockdown viability, ATP luminescence, 48 h; Potency, µM (titrated, usually from 46.1 µM), for the others: at the highest dose activity, negative = toxicity, usual class: cytotoxic; actives 2% (n = 360,000); AID 686971;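 further: potency means the concentration at half of the fitted maximal effect; 0% = DMSO wells and -100% = cell-free medium wells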
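IDH1KD HT-1080 cells, 750/well, RPMI + 5% FBS; compound pinned after 2 h settling; 48 h, 37 °C; CellTiter-Glo luminescence; % activity normalised to DMSO and no-cell wells; curves fitted, classed by r2 and efficacy.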
HT1080-NT tox = kills 2HG-producing HT-1080-NT fibrosarcoma cells; AID 686970; HT-1080-NT fibrosarcoma viability, CellTiter-Glo ATP luminescence, 48 h; Potency, µM (top dose mostly 46.1 µM), without a hit: top-dose activity, negative = less viability, hits mostly cytotoxic; actives 1.6% (n = 360,000);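 further: NT is the 2HG producing partner of a matched IDH1 knockdown line; potency means the concentration at half of the fitted maximal effect; 0% = DMSO-treated cells and -100% = media-only wells without cells; nearly all actives have a fitted effect of over 55% in size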
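750 cells/well, RPMI + 5% FBS; 2 h settle, compound pin-transfer, 48 h at 37 degrees C. CellTiter-Glo 10 min RT, luminescence. Normalized to DMSO and media-only wells.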
* marks the source's active call; other numbers are inactive results; i = inactive; ? = inconclusive; / = not tested or not shown. Unless noted, the call rests on the fitted dose curve; in most records, active means well fitted curve in the direction sought with a large enough effect; inconclusive means small, poorly fitted or top-dose-only effect, or another doubt; inactive means no such curve, though single readings can be large; an effect the other way counts as inactive or inconclusive. Unless noted, on the % scale 0 is the no-effect control and ±100 the full control effect.

SMILES | KB-3-1 cytotox | IL1B secr inh | KB-V1 MDR tox | HT1080 IDH1KD tx | HT1080-NT tox
Cc1cc(C)cc(OCC(O)CN2CCC(CN3C(=O)c4cccc5cccc(c45)C3=O)CC2)c1 (stereo not drawn) | ? | -81* | 5.8µM* | 18µM* | 18µM*
COc1ccc(NC(=O)NC2CCCCC2C)cc1 (stereo not drawn) | i | -9 | i | 8% | 7%
COC(=O)c1c(NC(=O)C2c3ccccc3Oc3ccccc32)sc2c1CCC(C)C2 (stereo not drawn) | i | / | i | / | /
O=C(Nc1nc(-c2ccc(Cl)s2)cs1)c1ccco1 | i | -84* | ? | -8% | -3%
Cc1ccc(C)n1-c1ccc(-c2ccnc(N)n2)cc1 | i | -83* | ? | -1% | -5%
CCN1C/C(=C/c2ccc(OC)c(O)c2)C(=O)/C(=C/c2ccc(OC)c(O)c2)C1 | i | -72* | ? | ? | ?
Cc1ccnc(SCC(=O)N2CCCc3ccccc32)n1 | i | 23 | i | 5% | 7%
O=C(CCNS(=O)(=O)c1cccc2nsnc12)Nc1ccc(F)cc1 | i | / | i | / | /
c1ccc2nc(-c3nc4ccccc4o3)ccc2c1 | 11µM* | -3 | i | 13µM* | 10µM*
CCCC(=O)N1CCN(c2ccc([N+](=O)[O-])cc2Cl)CC1 | i | -2 | i | 1% | 1%
COc1ccc(CCN2C(=O)CSC2=Nc2ccc(C(C)C)cc2)cc1OC | 3.7µM* | / | 3.3µM* | 5.8µM* | ?
CN(C)c1ccc(-c2nc3ccccn3c2/N=C/c2ccc(Br)cc2)cc1 | 15µM* | -9 | 9.2µM* | -29% | -25%
CCS(=O)(=O)c1ncc(Cl)c(C(=O)Nc2ccc(S(=O)(=O)N(C)c3ccccc3)cc2)n1 | 2.6µM* | -103* | ? | 3.7µM* | 2.6µM*
CN(c1ccccc1)S(=O)(=O)c1cccc(NC(=O)c2cc(=O)c3ccccc3o2)c1 | i | -52* | ? | -26% | -20%
CN1c2ccccc2C(C)(C)C12C=Cc1cc(O)ccc1O2 (stereo not drawn) | i | -74* | ? | ? | ?
Cc1ccc(S(=O)(=O)N2CCC(N3CCN(Cc4ccccc4)C(=O)C3=O)CC2)cc1C | i | / | i | / | /
CCCn1c(SCC(=O)Nc2ccc(NC(C)=O)cc2)nc2c1c(=O)n(C)c(=O)n2C | i | 24 | i | -13% | 2%
CCOP(=O)(Nc1ccc2oc(=O)c3ccccc3c2c1)OCC | i | -1 | i | -5% | 0%
COc1ccc(CCNc2c(C)c(C)nc3ncnn23)cc1 | i | -11 | i | 7.1µM* | 10µM*
Cc1ccccc1C(=O)NC1(C(F)(F)F)C(=O)Nc2c1c(=O)[nH]c(=O)n2CCc1ccccc1 (stereo not drawn) | i | / | ? | / | /
Oc1cccc2c(CC(O)c3c[nH]c4ccccc34)ccnc12 (stereo not drawn) | 0.73µM* | / | ? | / | /
O=c1c(Br)c(Br)cnn1-c1ccccc1 | ? | -106* | ? | 4.1µM* | 2.9µM*
Cc1cccc(-n2ncc3c(NCc4ccccc4)ncnc32)c1 | 3.3µM* | 23 | 6.5µM* | 18µM* | ?
COCCNC(=S)N(CCc1c(C)[nH]c2ccc(Cl)cc12)Cc1cccs1 | ? | -92* | ? | ? | 21µM*
CCN(C(=O)CSc1cc(C)c2ccc(OC)cc2n1)C1CCS(=O)(=O)C1 (stereo not drawn) | i | -11 | i | -6% | -12%
CC(NC(=O)c1ccc(C#N)cc1)C1CC2CCC1C2 (stereo not drawn) | i | -16 | i | -8% | -7%
O=C(NCC(c1cccs1)N1CCOCC1)c1cccnc1 (stereo not drawn) | i | 19 | i | -1% | -4%
CN(C)S(=O)(=O)c1ccc(C(=O)N2CCN(S(=O)(=O)c3cccs3)CC2)cc1 | i | -2 | i | 28% | 23%
CCc1ccc(NC(=O)CSc2ccnc(=O)[nH]2)cc1 | i | / | i | / | /
CN(C(=O)CSCC(=O)Nc1ccc(Cl)cc1)C1CCCCC1 | i | -53* | i | -26% | ?
